PubChem BioAssay AID651558 (National Center for Advancing Translational Sciences (NCATS), 2012)
In all, about 1,200 compounds went through this assay and about 480 (40%) were called active. Not shown: some 29% with an inconclusive outcome. The list shows a part of the results. A number with no mark means an inactive call. The call rests on the fitted dose curve; in most records, active means well fitted inhibition curve with a large enough effect; inconclusive means small, poorly fitted or top-dose-only effect; inactive means no such curve, though single readings can be large or run the other way.
On the % scale 0 is the no-effect control and ±100 the full control effect; potency means the concentration at half of the fitted maximal effect.

Assay: qHTS Assay to Find Inhibitors of Chronic Active B-Cell Receptor Signaling: Hit Validation in Primary Screen; further: nearly all actives have a fitted effect of over 75% in size
Conditions: ABC-DLBCL IkB-luc/CBR ratio luminescence, 4 h; series mostly up to 46.1 µM; activity change, negative = inhibition: at the top concentration
Procedure, shortened: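 TMD8 ABC-DLBCL cells carrying doxycycline-inducible IkBa-green luciferase fusion and free red luciferase, 0.5% FBS, dosed 46 uM–3 nM with doxycycline for 4 h at 37C. Green/red luminescence ratio normalized to basal and 10 uM MG-132.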
With `C[C@H]1C[C@@H]2[C@H]([C@@H](O)C[C@@]3(C)[C@H]2CC[C@]3(O)C(=O)CO)[C@@]2(C)C=CC(=O)C=C12` the “activity change, negative = inhibition” value was 47.4%.
For `CC(C)(C)NC(=S)N/N=C/c1cccnc1`, the “activity change, negative = inhibition” value was -5.02%.
With `Cc1[nH]n(C(N)=S)c(=O)c1N=Nc1ccc([N+](=O)[O-])cc1Cl` the “activity change, negative = inhibition” value was 65.2%.
In the case of `Cc1cc(NC(=O)CSc2nc3ccccc3c(=O)n2C2CCCC2)no1`, the Potency is reported as 4.61 µM (active).
For `COc1ccc(-c2noc(CSc3nc(N)c(-c4ccccc4)c(=O)[nH]3)n2)cc1`, the Potency was 8.2 µM (active).
For `C=CCNC(=S)NN=C1CCCCCCC1`, the “activity change, negative = inhibition” value was -10.4%.
For `COc1ccc(OC)c(C2C3=C(COC3=O)Nc3cc4c(cc32)OCO4)c1` (centres undefined), the Potency was 0.366 µM (active).
In the case of `CCNC(=O)[C@H]1O[C@@H](n2cnc3c(N)nc(NCCc4ccc(CCC(=O)O)cc4)nc32)[C@H](O)[C@@H]1O`, the Potency is reported as 0.0731 µM (active).
In the case of `O=Cc1cc2ccccc2nc1SCc1ccc(Cl)c(Cl)c1`, the “activity change, negative = inhibition” value is reported as -22.9%.
For `CN(C)c1ccc(C(=O)c2ccc(N(C)C)c3ccccc23)cc1`, the Potency was 0.291 µM (active).
For `COCCNC(=S)N/N=C(\C)c1ccc(Cl)c(Cl)c1Cl`, the “activity change, negative = inhibition” value was -9.48%.
For `C=CCNC(=S)N/N=C/c1ccc(C(F)(F)F)cc1`, the “activity change, negative = inhibition” value was -0.319%.
In the case of `CCCNc1nc(-c2ccccc2)c(C(=O)OCC)cc1C#N`, the Potency is reported as 18.4 µM (active).
With `CCCCNC(=S)N=Nc1c(O)[nH]c2ccccc12` the “activity change, negative = inhibition” value was 29.1%.
In the case of `COc1cc(OC)c2c(c1)OC(=O)CC2c1cc(OC)c(OC)c(OC)c1` (centres undefined), the “activity change, negative = inhibition” value is reported as -23.6%.
In the case of `COc1cccc(N2CCN(C(=O)c3ccc(CS(=O)c4ccccc4C)o3)CC2)c1` (centres undefined), the Potency is reported as 5.8 µM (active).
In the case of `CCN(CC(=O)Nc1ccccc1SC)Cc1nc2ccccc2c(=O)[nH]1`, the “activity change, negative = inhibition” value is reported as -6.31%.
In the case of `COc1ccc(/C=N/NC(=O)CCn2cnc(-c3ccccc3)c2-c2ccccc2)cc1`, the Potency is reported as 2.31 µM (active).
In the case of `N#CC1=C2SCC(O)(c3ccccc3)N2C(=O)CC1c1cccs1` (centres undefined), the Potency is reported as 13 µM (active).
For `CCn1c2ccccc2c2cc(NC(=O)c3cc(OC)c(OC)c(OC)c3)ccc21`, the Potency was 0.731 µM (active).
With `COc1cc2c(cc1OC)-c1cc(Nc3ccc(N(C)C)cc3)nc(=O)n1CC2` the “activity change, negative = inhibition” value was 41.3%.
For `CCN(CC)c1ccc(-c2nn3c(-c4n[nH]c5c4CCC5)nnc3s2)cc1`, the Potency was 0.651 µM (active).
For `NNC(=O)c1cc2cc(OC(F)(F)F)ccc2[nH]1`, the “activity change, negative = inhibition” value was 0.4%.
For `COc1ccc(/C=N/NC(=O)COc2ccccc2-c2ccccc2)cc1`, the Potency was 2.59 µM (active).
For `CN(C)c1ccc2c(c1)OC(N)=C(C#N)C2c1cccc(F)c1` (centres undefined), the Potency was 0.82 µM (active).
In the case of `CCCCC[C@H](O)/C=C/[C@@H]1[C@@H](C/C=C\CCCC(=O)O)[C@@H](O)C[C@H]1O`, the Potency is reported as 2.91 µM (active).
In the case of `Cc1ccc2[nH]c(C(=O)NN=C3CCCCC3)c(-c3ccccc3)c2c1`, the “activity change, negative = inhibition” value is reported as -0.622%.
With `O=C(Oc1ccc2ccc(OC(=O)N3CCOCC3)cc2c1)N1CCOCC1` the “activity change, negative = inhibition” value was -7.41%.
In the case of `CCCCC[C@H](O)/C=C/[C@@H]1[C@@H](C/C=C\CCCC(=O)OC)[C@@H](O)C[C@H]1O`, the Potency is reported as 0.103 µM (active).
